The values that follow come from PubChem BioAssay (NCATS).

Records with an inconclusive call do not appear. A call without a number means that no potency is given here. Activity calls are given as the source filed them. The call rests on the fitted dose curve; in most records, active means well fitted inhibition curve with a large enough effect; inconclusive means small, poorly fitted or top-dose-only effect; inactive means flat fitted curve, though single readings scatter.
Potency means the concentration at half of the fitted maximal effect.

The first assay has as its system ECU. Nature of the assay: qHTS profiling for inhibitors of Plasmodium falciparum proliferation (AID 504749). Further: nearly all actives have a fitted effect of over 60% in size. The note with it: P. falciparum in erythrocytes, SYBR Green DNA, 72 h; series mostly up to 28.7 µM. The method, boiled down: (§1)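 Parasite proliferation within erythrocytes, 72 h exposure. Endpoint: SYBR Green I fluorescence after overnight lysis at room temperature. Controls: 0.29 uM artemisinin, DMSO.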
For orientation: In qHTS, concentration-response curves come from the screen itself.
With `CN1C(C(=O)Nc2ccccn2)C(=O)c2sc(Cl)cc2S1(=O)=O` (stereo not drawn), the Potency result was “inactive”.
As to `CC(CC=O)CCCC(C)(C)O` (stereo not drawn), the Potency entry is “inactive”.
Regarding `O=S(=O)(O)CC(S)CS` (stereo not drawn), the Potency entry is “inactive”.
The same measure, in the same setting: the entry for `CO/N=C(\C(=O)N[C@@H]1C(=O)N2C(C(=O)[O-])=C(C[n+]3cccc4c3CCC4)CS[C@H]12)c1csc(N)n1` is “inactive”; for `NCCO/C=C/[C@H](N)C(=O)O` it is “inactive”.
With `CCCCCCCCCCCC(=O)N(CCO)CCO`, the Potency result was “inactive”.
On to `CC(C)(COP(=O)(O)OP(=O)(O)OC[C@H]1O[C@@H](n2cnc3c(N)ncnc32)[C@H](O)[C@@H]1OP(=O)(O)O)C(O)C(=O)NCCC(=O)NCCS` (stereo partly drawn), for which the Potency result was “inactive”.
As to `O=P(O)(O)CP(=O)(O)O`, the Potency entry is “inactive”.
Take `CC(C)(Oc1ccc(C2CCCc3ccccc32)cc1)C(=O)O` (stereo not drawn): the Potency entry was “inactive”.
With `CC(C)(CO)[C@@H](O)C(=O)NCCC(=O)NCCSSCCNC(=O)CCNC(=O)[C@H](O)C(C)(C)CO`, the Potency result was “inactive”.
`CCCOC(=O)c1ccccc1O`: the Potency result was “inactive”.
The same measure, in the same setting: under `C[Si](C)(C)O[Si](C)(C)C` stands “inactive”.
Same read-out and setting: under `CC1C(=O)CC2C3(C)CCC2(C(C)C(=O)O)C(=O)C13` (stereo not drawn) stands “inactive”.
`C/C=C/C=C/C(=O)O`: the Potency result was “inactive”.
For `O=C(O)CCC/C=C\C[C@@H]1[C@@H](/C=C/[C@@H](O)COc2cccc(C(F)(F)F)c2)[C@H](O)C[C@@H]1O`, the Potency result was “inactive”.
Same read-out and setting: the entry for `O=C(O)[C@H]1CN(C/C=C/P(=O)(O)O)CCN1` is “inactive”.
As to `O=C(O)[C@H]1C(=CCO)O[C@H]2CC(=O)N12`, the Potency entry was “inactive”.
Still for that read-out and setting: the entry for `CCCC(=O)O` is “inactive”; for `OC[C@H]1O[C@@H]2O[C@H]3[C@H](O)[C@@H](O)[C@@H](O[C@H]4[C@H](O)[C@@H](O)[C@@H](O[C@H]5[C@H](O)[C@@H](O)[C@@H](O[C@H]6[C@H](O)[C@@H](O)[C@@H](O[C@H]7[C@H](O)[C@@H](O)[C@@H](O[C@H]1[C@H](O)[C@H]2O)O[C@@H]7CO)O[C@@H]6CO)O[C@@H]5CO)O[C@@H]4CO)O[C@@H]3CO` it is “inactive”.
Still for that read-out and setting: under `Cc1c(Cl)cccc1Nc1ncccc1C(=O)O` stands “inactive”; under `CCc1ncnc2cc(OC)c(OC)cc12`, “inactive”.
Regarding `CC/C(=C(/CC)c1ccc(OP(=O)(O)O)cc1)c1ccc(OP(=O)(O)O)cc1`, the Potency entry is “inactive”.
`Cc1cccc(Nc2ncccc2C(=O)O)c1C`: the Potency entry was “inactive”.
As for `CC1=CC(=C(c2ccc(N)cc2)c2ccc(N)cc2)C=CC1=N`, the Potency was 2.24 µM (active).
`ClC(Cl)Cl`: the Potency result was “inactive”.
On to `O=C(O)COc1ccc(CCNS(=O)(=O)c2ccccc2)s1`, for which the Potency result is “inactive”.
Same read-out and setting: the entry for `C=Cc1ccc(S(=O)(=O)O)cc1` is “inactive”.
On the same count and under the same terms, under `CCCCO` stands “inactive”; under `CC(C)(C)c1ccc2c(S(=O)(=O)O)c(C(C)(C)C)ccc2c1`, “inactive”; under `CNC(=O)OCc1cccc(COC(=O)NC)n1`, “inactive”.
Consider `O=C(NCCNCC(O)COc1ccc(O)cc1)N1CCOCC1` (stereo not drawn), for which the Potency result is “inactive”.
For `C=CC(C)(O)CC/C=C(\C)CCC=C(C)C` (stereo not drawn), the Potency result was “inactive”.
The same measure, in the same setting: the entry for `CO[C@H]1C[C@@H]2CC[C@@H](C)[C@@](O)(O2)C(=O)C(=O)N2CCCC[C@H]2C(=O)O[C@H]([C@H](C)C[C@@H]2CC[C@@H](OC(=O)C(C)(CO)CO)[C@H](OC)C2)CC(=O)[C@H](C)/C=C(\C)[C@@H](O)[C@@H](OC)C(=O)[C@H](C)C[C@H](C)/C=C/C=C/C=C/1C` is “inactive”.
Still for that read-out and setting: under `CNC(=O)c1c(I)c(C(=O)NCC(=O)Nc2c(I)c(C(=O)O)c(I)c(C(=O)NCCO)c2I)c(I)c(N(C)C(C)=O)c1I` stands “inactive”; under `O=C(NNCS(=O)(=O)O)c1ccncc1`, “inactive”; under `COc1cc2c(cc1OC)[C@@H](Cc1cc(OC)c(OC)c(OC)c1)[N+](C)(CCCOC(=O)CC/C=C/CCC(=O)OCCC[N+]1(C)CCc3cc(OC)c(OC)cc3[C@H]1Cc1cc(OC)c(OC)c(OC)c1)CC2` (stereo partly drawn), “inactive”.
With `CCCCCCCCCCCCCCCCCC[N+](C)(C)CCC[Si](OC)(OC)OC`, the Potency result is “inactive”.
In the case of `Nc1ncnc2c1ncn2CCOCP(=O)(O)O`, the Potency result was “inactive”.
On the same count and under the same terms, the entry for `CC1=C(/C=C/C(C)=C/C=C/C(C)=C/C(=O)Oc2c(C)c(C)c3c(c2C)CC[C@@](C)(CCC[C@H](C)CCC[C@H](C)CCCC(C)C)O3)C(C)(C)CCC1` is “inactive”.

In the next assay the test system is FAB9. The description is as above. The note with it: P. falciparum in erythrocytes, SYBR Green DNA, 72 h; series mostly up to 28.7 µM. In short, it runs like this: as §1
As to `CN1C(C(=O)Nc2ccccn2)C(=O)c2sc(Cl)cc2S1(=O)=O` (stereo not drawn), the Potency result is “inactive”.
For the compound `CC(CC=O)CCCC(C)(C)O` (stereo not drawn), the Potency result was “inactive”.
With `O=S(=O)(O)CC(S)CS` (stereo not drawn), the Potency result is “inactive”.
For the compound `CO/N=C(\C(=O)N[C@@H]1C(=O)N2C(C(=O)[O-])=C(C[n+]3cccc4c3CCC4)CS[C@H]12)c1csc(N)n1`, the Potency result is “inactive”.
Still for that read-out and setting: under `NCCO/C=C/[C@H](N)C(=O)O` stands “inactive”.
Still for that read-out and setting: the entry for `CCCCCCCCCCCC(=O)N(CCO)CCO` is “inactive”; for `CC(C)(COP(=O)(O)OP(=O)(O)OC[C@H]1O[C@@H](n2cnc3c(N)ncnc32)[C@H](O)[C@@H]1OP(=O)(O)O)C(O)C(=O)NCCC(=O)NCCS` (stereo partly drawn) it is “inactive”.
For `O=P(O)(O)CP(=O)(O)O`, the Potency result was “inactive”.
Same read-out and setting: under `CC(C)(Oc1ccc(C2CCCc3ccccc32)cc1)C(=O)O` (stereo not drawn) stands “inactive”; under `CC(C)(CO)[C@@H](O)C(=O)NCCC(=O)NCCSSCCNC(=O)CCNC(=O)[C@H](O)C(C)(C)CO`, “inactive”.
Consider `CCCOC(=O)c1ccccc1O`, for which the Potency entry is “inactive”.
On the same count and under the same terms, the entry for `C[Si](C)(C)O[Si](C)(C)C` is “inactive”; for `CC1C(=O)CC2C3(C)CCC2(C(C)C(=O)O)C(=O)C13` (stereo not drawn) it is “inactive”; for `C/C=C/C=C/C(=O)O` it is “inactive”.
The same measure, in the same setting: under `O=C(O)CCC/C=C\C[C@@H]1[C@@H](/C=C/[C@@H](O)COc2cccc(C(F)(F)F)c2)[C@H](O)C[C@@H]1O` stands “inactive”.
Regarding `O=C(O)[C@H]1CN(C/C=C/P(=O)(O)O)CCN1`, the Potency entry is “inactive”.
Still for that read-out and setting: under `O=C(O)[C@H]1C(=CCO)O[C@H]2CC(=O)N12` stands “inactive”.
Turning to `CCCC(=O)O`, the Potency entry is “inactive”.
Turning to `OC[C@H]1O[C@@H]2O[C@H]3[C@H](O)[C@@H](O)[C@@H](O[C@H]4[C@H](O)[C@@H](O)[C@@H](O[C@H]5[C@H](O)[C@@H](O)[C@@H](O[C@H]6[C@H](O)[C@@H](O)[C@@H](O[C@H]7[C@H](O)[C@@H](O)[C@@H](O[C@H]1[C@H](O)[C@H]2O)O[C@@H]7CO)O[C@@H]6CO)O[C@@H]5CO)O[C@@H]4CO)O[C@@H]3CO`, the Potency entry is “inactive”.
Consider `Cc1c(Cl)cccc1Nc1ncccc1C(=O)O`, for which the Potency entry is “inactive”.
The same measure, in the same setting: the entry for `CCc1ncnc2cc(OC)c(OC)cc12` is “inactive”; for `CC/C(=C(/CC)c1ccc(OP(=O)(O)O)cc1)c1ccc(OP(=O)(O)O)cc1` it is “inactive”; for `Cc1cccc(Nc2ncccc2C(=O)O)c1C` it is “inactive”.
Same read-out and setting: the figure for `CC1=CC(=C(c2ccc(N)cc2)c2ccc(N)cc2)C=CC1=N` is 11.2 µM (active); for `ClC(Cl)Cl` it is “inactive”; for `O=C(O)COc1ccc(CCNS(=O)(=O)c2ccccc2)s1` it is “inactive”.
The same measure, in the same setting: the entry for `C=Cc1ccc(S(=O)(=O)O)cc1` is “inactive”; for `CCCCO` it is “inactive”.
`CC(C)(C)c1ccc2c(S(=O)(=O)O)c(C(C)(C)C)ccc2c1`: the Potency result was “inactive”.
With `CNC(=O)OCc1cccc(COC(=O)NC)n1`, the Potency result is “inactive”.
For `O=C(NCCNCC(O)COc1ccc(O)cc1)N1CCOCC1` (stereo not drawn), the Potency result is “inactive”.
Still for that read-out and setting: the entry for `C=CC(C)(O)CC/C=C(\C)CCC=C(C)C` (stereo not drawn) is “inactive”; for `CO[C@H]1C[C@@H]2CC[C@@H](C)[C@@](O)(O2)C(=O)C(=O)N2CCCC[C@H]2C(=O)O[C@H]([C@H](C)C[C@@H]2CC[C@@H](OC(=O)C(C)(CO)CO)[C@H](OC)C2)CC(=O)[C@H](C)/C=C(\C)[C@@H](O)[C@@H](OC)C(=O)[C@H](C)C[C@H](C)/C=C/C=C/C=C/1C` it is “inactive”.
As for `CNC(=O)c1c(I)c(C(=O)NCC(=O)Nc2c(I)c(C(=O)O)c(I)c(C(=O)NCCO)c2I)c(I)c(N(C)C(C)=O)c1I`, the Potency entry is “inactive”.
Take `O=C(NNCS(=O)(=O)O)c1ccncc1`: the Potency entry was “inactive”.
As for `COc1cc2c(cc1OC)[C@@H](Cc1cc(OC)c(OC)c(OC)c1)[N+](C)(CCCOC(=O)CC/C=C/CCC(=O)OCCC[N+]1(C)CCc3cc(OC)c(OC)cc3[C@H]1Cc1cc(OC)c(OC)c(OC)c1)CC2` (stereo partly drawn), the Potency result is “inactive”.
As for `CCCCCCCCCCCCCCCCCC[N+](C)(C)CCC[Si](OC)(OC)OC`, the Potency entry was “inactive”.
Still for that read-out and setting: the entry for `Nc1ncnc2c1ncn2CCOCP(=O)(O)O` is “inactive”; for `CC1=C(/C=C/C(C)=C/C=C/C(C)=C/C(=O)Oc2c(C)c(C)c3c(c2C)CC[C@@](C)(CCC[C@H](C)CCC[C@H](C)CCCC(C)C)O3)C(C)(C)CCC1` it is “inactive”.
